Compounds without any hit were thinned out: in the full panel of roughly 83,000, 20% have a hit.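 Single-concentration screen, 48 h exposure, 96-well plates. Endpoint: percent growth. Below 10 = active.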 The source made the active and inactive calls.
Tested on: NCI-H322M lung
Test: NCI-60 one-dose screen, 48 h (100 = growth as untreated, 0 = no growth, -100 = all killed)
Conditions: 10 µM unless noted

Row | SMILES | growth
1 | C=CC(=O)Nc1cccc(-c2nc(SC)nc(NCc3ccccc3)c2C#N)c1 | 73.8% (inactive)
2 | COC(=O)c1cccc(NC(=O)c2ccc(-c3cccc(N)c3)o2)c1 | 101% (inactive)
3 | N#Cc1c(-c2ccc(Cl)cc2)nc(N=Nc2c(O)[nH]c3ccc(Cl)cc23)nc1N1CCOCC1 | 96.5% (inactive)
4 | N#CN1CCC[C@H]1C(=O)N1CCc2c(-c3[nH]nc4ncccc34)cccc21 | 20.6% (inactive)

Tested on: HOP-62 NSCLC
Test: as above
Conditions: 10 µM unless noted

Row | SMILES | growth
5 | Nc1ccc(S(=O)(=O)O)c2ccc(N=Nc3ccc(N=Nc4ccc(S(=O)(=O)O)cc4)c4ccccc34)c(O)c12 | 112% (inactive)
6 | CSc1ccc(-c2n[nH]nc2-c2cc3ccccc3s2)cc1 | 39.2% (inactive)
7 | COc1ccc(C(=O)COc2ccc(/C=C3\COc4ccc(OC)cc4C3=O)cc2)cc1 | 110% (inactive)
8 | COc1cc(C=Nc2oc(-c3ccccc3)c(-c3ccccc3)c2C#N)cc(CN2CCCCC2)c1O | 97.8% (inactive)
9 | O=C1CC[C@H](c2ccc(O)c3c2C(=O)[C@@H]2O[C@@H]2C3=O)c2cccc(O)c21 | 79% (inactive)
10 | C#CC(F)(F)[C@]1(O)CC[C@H]2[C@@H]3CCC4=CC(=O)CCC4=C3[C@@H](c3ccc(C(C)=O)cc3)C[C@@]21C | 74.4% (inactive)
11 | O=C(Cc1ccccc1Nc1c(Cl)cccc1Cl)NN1C(=O)/C(=C/c2ccc(Br)cc2)SC1=S | 104% (inactive)
12 | Cc1nn(-c2cc(=O)[nH]c3ccccc23)c(N)c1C#N | 100% (inactive)
13 | CCn1c(Cc2ccccc2Nc2c(Cl)cccc2Cl)nnc1SCC(=O)NN1C(=O)/C(=C/c2cc(OC)c(O)c(OC)c2)SC1=S | 29.9% (inactive)
14 | Cc1cc(C)nc(SC2=C(Nc3cc(Cl)ccc3O)C(=O)N(Cc3ccccc3)C2=O)n1 | 102% [30 µM] (inactive)
15 | CCN(CC)c1ccc(/C=N\NC(=O)/C=C/C=C/c2ccc3c(c2)OCO3)c(O)c1 | 28.5% (inactive)
16 | N#Cc1cnn(-c2nc3c(Cl)cccc3s2)c1N | 81.3% (inactive)
17 | COc1ccc(S(=O)(=O)N2CC3(COC3)C2)cc1NC(=O)c1[nH]c(C)c2c1CCCCC2=O | 40.6% (inactive)
18 | Cn1cc(C(=O)c2nc(-c3c[nH]c4ccc(F)cc34)no2)c2cc(F)ccc21 | 91.2% (inactive)
19 | O=C1C=C(OCC=C(Cl)Cl)C(=O)c2ccccc21 | 87.2% (inactive)
20 | Cc1cc(C)nc(SC2=C(Nc3cccc(Cl)c3)C(=O)N(Cc3ccccc3)C2=O)n1 | 90.3% [30 µM] (inactive)

Row | SMILES | growth
21 | O=c1cc(CSc2nnc(-c3ccc(F)cc3)o2)c2ccc3ccccc3c2o1 | 75.4% (inactive)
22 | CCCn1c(=O)[nH]c(N)c([C@H]2c3ccccc3Oc3[nH]c(=O)n(CCC)c(=O)c32)c1=O | 90.8% (inactive)
23 | O=C(CCN1C(=O)/C(=C/c2ccc(Cl)cc2)SC1=S)NCCCN1CCOCC1 | 101% (inactive)
24 | Cc1nc2ccccc2n1C(=O)C[C@@H]1NC(=S)NC1=O | 93.2% (inactive)
25 | O=C(N=Nc1c(O)[nH]c2ccc(Br)cc12)c1cc(-c2ccccc2)on1 | 102% (inactive)
26 | C=C(C)C(=O)Nc1ccc(NC(C)C)cc1 | 104% (inactive)
27 | CC(O)CN1CC(O)=C(c2nc3ccccc3s2)C1=N (stereo unspecified) | 95.2% (inactive)
28 | O=c1c2c3c(sc2nc(N/N=C/c2cn(-c4ccccc4)nc2-c2ccc(Cl)cc2)n1Cc1ccccc1)CCCC3 | 98.5% (inactive)
29 | COc1cccc(-c2nn(C(C)(C)C)cc2-c2ccnc(NCCCNS(=O)(=O)c3ccc(C)cc3)c2)c1 | 100% (inactive)
30 | CSc1nc(Nc2cccc(NC(=O)CCl)c2)c(C#N)c(-c2cccc([N+](=O)[O-])c2)n1 | 86.5% (inactive)
31 | CSc1nc(Nc2cccc(NC(=O)/C(C#N)=C/c3c(Cl)cccc3Cl)c2)c(C#N)c(-c2cccc([N+](=O)[O-])c2)n1 | 89.7% (inactive)
32 | COc1ccc(-c2nc3ccc(-c4nc5ccc(N6CCN(c7ccccc7)CC6)cc5[nH]4)cc3[nH]2)cc1OC | 27% (inactive)
33 | COc1ccc(CCNc2nc3c(c(=O)n(Cc4ccc(Br)cc4)c(=O)n3C)n2C)cc1OC | 113% (inactive)
34 | C=CCSSc1ncnc2c1ncn2C1OC(CO)C(O)C1O (stereo unspecified) | 19.8% (inactive)
35 | Cc1ccc(NC(=O)C2CCC(CN3CCN(C)CC3)CC2)cc1Nc1nccc(-c2cccnc2)n1 (stereo unspecified) | 105% (inactive)
36 | COc1cc(/C=C/c2cc(O)c3cc(C(C)=O)c(=O)oc3c2)cc2c1O[C@]1(C)CC[C@@H](O)C(C)(C)[C@H]1C2 | 50.4% (inactive)
